Laboratory results reported in PubChem BioAssay (NCI).
This is part of a sample that, as a whole, favours compounds with a hit. Of some 79,000 tested, about 15% had one in any assay. A number with no mark means an inactive call. Active and inactive are the calls of the source. Rule as the data show it: active = growth inhibition above about 70%; inactive = the rest.

Assays:
[1] = NCI Yeast Anticancer Drug Screen. Data for the rad50 strain (AID 155);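 also: 0% = growth of vehicle-only cultures of the same strain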; settings: S. cerevisiae rad50 strain growth inhibition; at 50.0 µM; stronger effect = higher value
Procedure, shortened: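 Cells are treated with compound, grown, and their growth is then scored against vehicle-only cultures of the same repair-deficient yeast strain.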

[2] = NCI Yeast Anticancer Drug Screen. Data for the mec2-1 strain (AID 157); settings: S. cerevisiae mec2-1 strain, at 50.0 µM, stronger effect = higher value
Procedure, shortened: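 Cells of the genetically defined mec2-1 yeast strain are incubated with test compound. Inhibition of growth is calculated against vehicle-treated controls.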

[3] = NCI Yeast Anticancer Drug Screen. Data for the sgs1 mgt1 strain (AID 161);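 also: 0% = growth of cultures given vehicle only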; settings: S. cerevisiae sgs1 mgt1 strain, at 50.0 µM, stronger effect = higher value
Procedure, shortened: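 Test agents were incubated with a DNA-repair-mutant yeast strain. Growth was then read and compared against vehicle-treated controls.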

[4] = NCI Yeast Anticancer Drug Screen. Data for the cln2 rad14 strain (AID 165);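 also: 0% = growth equal to vehicle treated cultures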; settings: S. cerevisiae cln2 rad14 strain, at 50.0 µM, stronger effect = higher value
Procedure, shortened: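 The screen exposed genetically defined yeast (cln2 rad14) to test compounds and scored growth inhibition relative to vehicle-treated controls.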

[5] = NCI Yeast Anticancer Drug Screen. Data for the bub3 strain (AID 167); settings: S. cerevisiae bub3 mutant strain, at 50.0 µM, stronger effect = higher value
Procedure, shortened: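 Part of a panel of yeast mutants defective in DNA damage repair or cell cycle regulation. Each strain is grown with compound, and inhibition is calculated relative to solvent-treated cultures.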

[6] = NCI Yeast Anticancer Drug Screen. Data for the mlh1 rad18 strain (AID 175); settings: S. cerevisiae mlh1 rad18 strain growth inhibition; at 50.0 µM; stronger effect = higher value
Procedure, shortened: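 Compound-treated yeast growth, normalised to vehicle controls. Strain bears defined DNA repair mutations.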

| Compound | growth inhibition [1] | growth inhibition [2] | growth inhibition [3] | growth inhibition [4] | growth inhibition [5] | growth inhibition [6] |
| --- | --- | --- | --- | --- | --- | --- |
| Cc1ccc([N+](=O)[O-])c2c(NCCNC(=O)Cn3ccnc3[N+](=O)[O-])ccnc12 | 15.8% | 4.3% | 8.25% | -0.7% | 16.4% | 12.3% |
| O=C(O)CCCCCCCCCCCc1ccccc1 | -30.8% | -16.8% | -19.3% | -13.2% | 5.55% | -38.5% |
| CNC(=O)N(C)c1cc(N(C)C)nc(OC)n1 | -16.4% | -34.6% | -19.4% | -9.4% | -20.8% | -23.4% |
| Clc1ccc2cn[nH]c2c1 | -50.4% | -28.1% | -23.2% | 3.3% | -18.9% | -9.3% |
| C=CCOc1cc(=O)[nH]c2ccccc12 | -14.1% | -4.4% | -0.9% | -51.1% | -0.45% | 2.9% |
| CCCCCCCCCCCCc1ccc(CS)cc1 | 40.9% | 36.3% | 54% | -1.7% | 51.3% | 32.6% |
| NC(=O)COc1ccc(Br)cc1Br | -0.1% | -3.15% | -12.7% | 13.6% | -6.3% | 11.8% |
| C/C=C/Sc1ccccc1C(=O)O | -14.3% | -19.4% | -9.55% | -18.9% | -22.6% | -34% |
| C/C=C/CS(=O)(=O)Cc1ccccc1 | 1.85% | -11.8% | -5.95% | -3.95% | -4.3% | -14.9% |
| CN(C)C(=O)C(c1ccccc1)P(=O)(c1ccccc1)c1ccccc1 (configuration not stated) | -7.9% | -12.1% | -0.9% | -26.6% | -21.2% | -5.25% |
| O=C1Cc2c(c3ccccc3c3ccccc23)C1 | 20.9% | 7.5% | -4.1% | -41% | 4% | 20.9% |
| O=C(O)[C@@H]1[C@@H]2C[C@@H]3[C@H](OC(=O)[C@@H]31)[C@@H]2O | -20.9% | -12.2% | -25.4% | 1.9% | -15.8% | -41.4% |
| CC(CS(C)(=O)=O)S(=O)(=O)Cc1ccccc1 (configuration not stated) | -2.4% | 6.05% | 3.2% | -28.8% | 6.25% | -0.45% |
| O=C(C(=O)c1ccco1)c1ccco1 | 64.1% | -0.45% | 34.1% | -24.6% | 21.1% | 35% |
| C/C(=N/Nc1ccc([N+](=O)[O-])cc1[N+](=O)[O-])c1ccc(Sc2ccc(/C(C)=N/Nc3ccc([N+](=O)[O-])cc3[N+](=O)[O-])cc2)cc1 | -13.2% | -21.1% | -10.3% | -19.4% | -14.9% | -23.4% |
| Nc1nc(Cl)nc(Cl)c1N | -21.9% | 7.1% | -17.3% | -23.4% | -8.95% | -2.95% |
| O=C1CSC(C(N=Nc2ccc(Cl)cc2)c2nc3ccccc3[nH]2)=N1 (configuration not stated) | -50.6% | -26.3% | -43.1% | -18.1% | -42.6% | -46.7% |
| C/C(=N/N(C)c1ccccc1)C(C)C | 14.5% | -6.75% | 3.45% | 1.6% | 24.4% | 10.7% |
| Fc1c(F)c(F)c(CCc2c(F)c(F)c(F)c(F)c2F)c(F)c1F | 11.2% | -8.2% | 15.9% | -39.1% | -41.4% | 19.2% |
| COC(=O)C1CSC(C)(C)N1 (configuration not stated) | 10.6% | -8.55% | -1.5% | -0.95% | -7.35% | 4.35% |
| O=C1CCC2CCc3cccc1c32 (configuration not stated) | 0.15% | -7.75% | -12.3% | -19.4% | -18.6% | 3.05% |

| Compound | growth inhibition [1] | growth inhibition [2] | growth inhibition [3] | growth inhibition [4] | growth inhibition [5] | growth inhibition [6] |
| --- | --- | --- | --- | --- | --- | --- |
| CCCC(CCc1ccccc1)C(=O)NC(N)=O (configuration not stated) | 4.5% | -5.6% | 1.45% | 2.55% | 42.7% | 1.4% |
| Cc1cn2cc(-c3cccs3)nc2s1 | 15.2% | -1% | 19.4% | 18.6% | -7.8% | 15.1% |
| O=C(O)CC(CC(=O)O)c1ccc2c(c1)OCO2 | -32.6% | -20.9% | -3.7% | -1.2% | -35.8% | -13.1% |
| O=C(O)C(=O)c1ccc(O)cc1O | -1.6% | 2.6% | -8.15% | -35.9% | 1.85% | 14.9% |
| CCC1(C)OC(C)CC(C)(C)O1 (configuration not stated) | 0.65% | -22.9% | -25.4% | -0.25% | -12.6% | 0% |
| COc1cccc(C(=O)CCN(C)C)c1 | 33.4% | 0.35% | -2.8% | 12.1% | 18.1% | 28.1% |
| NC(CC(F)(F)F)C(=O)O (configuration not stated) | 22.9% | 4.2% | 16.7% | 31.3% | -2.65% | 11.9% |
| N#CC(C#N)=C/C=C/C=C/c1c(Cl)cccc1Cl | -6% | 1.8% | 0.95% | -3.25% | -6.8% | -14.4% |
| COc1ccc2oc(=S)[nH]c2c1 | 11.8% | 8.6% | 54.1% | 9.4% | -4.45% | 42.7% |
| C=C(Cl)/C(=C\Cl)CCC(Cl)C(C)C (configuration not stated) (tested in a mixture with another compound) | 68.5% | 78% (active) | 91% (active) | 72% (active) | 90.8% (active) | 89.3% (active) |
| Cc1nc2ccccc2nc1CCC(=O)O | -22.9% | 4.25% | -17.4% | -23.6% | -11.2% | -6.65% |
| C=CC(C)(O)/C=C/C=C(\C)C(CC1OC1(C)C)OC(=O)/C(C)=C\C (configuration not stated) | -10.8% | -16.9% | 3.55% | 10.3% | -19.6% | -64.1% |
| COc1cc(OC)cc(C(NC(C)=O)NC(C)=O)c1 | 5.45% | 2.55% | 7.7% | -31.2% | 1.5% | 17.1% |
| NC(=O)c1nnc2cc(F)ccc2c1N | 4.8% | -3.45% | 1.35% | 0.4% | 1.6% | -1.6% |
| O=C(O)C1CCC2SC(F)(F)C(F)(F)C2C1 (configuration not stated) | -4.05% | 12.2% | 2.65% | 12.5% | 8.55% | 11.6% |
| O=C(CC(c1ccccc1)C(Sc1ccccc1)(Sc1ccccc1)Sc1ccccc1)c1ccccc1 (configuration not stated) | 13.2% | 15.3% | 13.4% | 3% | -1.35% | 7.25% |
| O=C(NCC1(c2ccc3c(c2)OCO3)OCCO1)c1ccccc1[N+](=O)[O-] | 20% | -4.1% | -2.1% | -42.6% | -5.75% | 2.6% |
| CCOC(OCC)c1ccccc1C | 27.9% | 9.3% | 8.25% | -36.5% | 15.2% | 20.4% |
| O=C1c2ccccc2C(=O)N1C/C=C/CN1C(=O)c2ccccc2C1=O | 6.85% | -5.7% | 12.2% | -9.4% | 8.05% | 2.5% |
| NC(=O)c1cccc2c1OCO2 | -8.75% | 9.7% | -7.35% | -10.6% | -0.6% | -5.25% |
| CCN(CC)C(=O)C1CCN(Cc2ccc3c(c2)CCC3)CC1 | -4.1% | 42.5% | -1.2% | -16.6% | 2.9% | 3.95% |
